According to PubChem BioAssay (Tox21):
Inconclusive results are not listed. More than one record can exist for a structure, and the calls need not agree. The source made the active and inactive calls. Unless noted, calls come from the whole dose curve.

Legend:
[1] = Nuclear factor erythroid 2-related factor 2/antioxidant responsive element (Nrf2/ARE) small molecule agonists: qHTS cell viability counter screen in human keratinocytes (AID 1919968; active = well fitted cell-killing curve with a large enough effect in the repeat runs; note: nearly all actives have a fitted effect of over 55% in size)
How it was run: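 Cytotoxicity was multiplexed with the Nrf2/ARE luciferase assay in the same wells. Stably transfected HaCaT keratinocytes were treated with test compounds for 23 h at 37 C. Cell viability was then measured by CellTiter-Fluor fluorescence.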

[2] = Nuclear factor erythroid 2-related factor 2/antioxidant responsive element (Nrf2/ARE) small molecule agonists: luciferase reporter gene qHTS assay in human keratinocytes (AID 1919969); note: nearly all actives have a fitted effect of over 35% in size
[3] = molecular target: Gonadotropin-releasing hormone receptor (Homo sapiens) (UniProt P30968); test: Human gonadotropin-releasing hormone receptor (GnRHR) small molecule agonists, calcium flux assay in GnRHR-HEK293 cells (AID 1920063); note: nearly all actives have a fitted effect of over 35% in size
Gonadotropin-releasing hormone receptor (Homo sapiens), sequence (P30968 whole entry, looked up): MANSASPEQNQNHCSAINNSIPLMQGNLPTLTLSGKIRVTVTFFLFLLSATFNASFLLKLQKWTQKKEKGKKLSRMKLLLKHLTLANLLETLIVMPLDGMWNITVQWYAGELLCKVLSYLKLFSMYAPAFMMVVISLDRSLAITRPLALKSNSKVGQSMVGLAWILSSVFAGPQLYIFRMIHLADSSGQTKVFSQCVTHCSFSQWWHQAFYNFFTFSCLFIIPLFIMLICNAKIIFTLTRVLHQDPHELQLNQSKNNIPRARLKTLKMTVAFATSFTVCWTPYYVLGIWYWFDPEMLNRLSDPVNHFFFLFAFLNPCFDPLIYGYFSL
How it was run: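 Agonist activity was measured as intracellular calcium flux in HEK293 cells engineered to stably express human GnRHR. After dye loading for 1 hour at 37 C, compounds in DMSO were added and fluorescence was followed for 3 minutes.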

[4] = p53 small molecule agonists, cell-based qHTS assay with human liver microsomes: qHTS cell viability counter screen (AID 1963579); note: nearly all actives have a fitted effect of over 45% in size
How it was run: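 Cytotoxicity counter screen: p53RE-bla, 4,000 cells/well; 5 h settle, 37 C/5% CO2; cpd + HLM 0.5 mg/mL + NADPH 0.5 mg/mL (final); 16 h, 37 C; CellTiter-Glo, 30 min RT, luminescence.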

[5] = p53 small molecule agonists, cell-based qHTS assay with rat liver microsomes: qHTS cell viability counter screen (AID 1963580); note: nearly all actives have a fitted effect of over 45% in size
How it was run: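 After the beta-lactamase ratio was read, CellTiter-Glo was added to the same wells and luminescence measured at 30 min; cells had been treated 16 h at 37 C with compounds, rat liver microsomes and NADPH (0.5 mg/mL final each).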

[6] = p53 small molecule agonists, cell-based qHTS assay: qHTS cell viability counter screen (AID 1963581); note: nearly all actives have a fitted effect of over 45% in size
How it was run: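 Viability was counter-screened in parallel with the p53 agonist reporter by measuring intracellular ATP luminescence in the same HCT-116 p53RE-bla wells after 16 h compound treatment at 37 C.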

[7] = molecular target: 5-hydroxytryptamine receptor 2A (Homo sapiens) (UniProt P28223); test: 5-hydroxytryptamine receptor 2A (HTR2A) small molecule antagonists, cell-based qHTS assay (AID 1963586); note: nearly all actives have a fitted effect of over 45% in size; note: potency is the fitted concentration of half-maximal effect
5-hydroxytryptamine receptor 2A (Homo sapiens), sequence (P28223 whole entry, looked up): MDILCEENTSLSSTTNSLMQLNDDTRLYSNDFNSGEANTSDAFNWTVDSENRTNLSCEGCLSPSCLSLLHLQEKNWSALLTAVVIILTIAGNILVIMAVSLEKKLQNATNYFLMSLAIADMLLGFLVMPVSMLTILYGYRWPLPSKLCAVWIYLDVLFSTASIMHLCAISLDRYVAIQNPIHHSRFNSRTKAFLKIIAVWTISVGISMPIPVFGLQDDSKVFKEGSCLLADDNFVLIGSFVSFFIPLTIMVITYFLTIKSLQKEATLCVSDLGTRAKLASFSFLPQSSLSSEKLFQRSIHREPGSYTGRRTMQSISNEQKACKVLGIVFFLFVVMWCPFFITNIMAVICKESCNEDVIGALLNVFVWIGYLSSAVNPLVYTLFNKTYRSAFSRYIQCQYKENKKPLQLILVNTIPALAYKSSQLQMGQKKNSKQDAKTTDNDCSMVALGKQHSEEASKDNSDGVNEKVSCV
How it was run: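 CHO cells stably expressing human HTR2A were plated for 18 h at 37 C, then loaded with calcium dye for 1 h. Compounds were preincubated 5 min at room temperature before DOI (4 nM solution) was added. Kinetic fluorescence was read for 3 min.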

[8] = molecular target: 5-hydroxytryptamine receptor 2A (Homo sapiens) (UniProt P28223); test: 5-hydroxytryptamine receptor 2A (HTR2A) small molecule agonists, cell-based qHTS assay (AID 1963587); note: nearly all actives have a fitted effect of over 30% in size
How it was run: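 CHO cells stably expressing human HTR2A, plated 18 h, loaded with calcium dye 1 h at 37 C. Agonist mode: compounds added and intracellular calcium fluorescence recorded kinetically for 2 min at 1 sec intervals.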

[9] = molecular target: Muscarinic acetylcholine receptor M1 (Homo sapiens) (UniProt P11229); test: Cholinergic receptor muscarinic 1 (CHRM1) small molecule antagonists, cell-based qHTS assay (AID 1963588); note: nearly all actives have a fitted effect of over 40% in size; note: potency is the fitted concentration of half-maximal effect
Muscarinic acetylcholine receptor M1 (Homo sapiens), sequence (P11229 whole entry, looked up): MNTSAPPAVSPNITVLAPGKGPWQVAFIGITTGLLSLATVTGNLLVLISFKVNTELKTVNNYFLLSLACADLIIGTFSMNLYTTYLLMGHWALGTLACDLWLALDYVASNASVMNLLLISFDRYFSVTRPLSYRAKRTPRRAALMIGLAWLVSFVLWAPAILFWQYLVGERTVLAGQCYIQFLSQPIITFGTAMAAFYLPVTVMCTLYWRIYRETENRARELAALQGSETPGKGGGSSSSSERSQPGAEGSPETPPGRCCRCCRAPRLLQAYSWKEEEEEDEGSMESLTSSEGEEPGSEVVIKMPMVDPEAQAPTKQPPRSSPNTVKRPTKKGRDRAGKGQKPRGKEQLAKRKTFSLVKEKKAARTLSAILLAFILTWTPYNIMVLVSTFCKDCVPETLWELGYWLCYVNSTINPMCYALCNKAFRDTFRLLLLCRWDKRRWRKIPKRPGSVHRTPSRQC
How it was run: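 Compounds were tested at 15 concentrations in three independent runs. Dye-loaded CHRM1-CHO cells were exposed 5 min at room temperature before stimulation by acetylcholine added at 50nM. Intracellular calcium was read kinetically on FDSS for 3 min.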

[10] = molecular target: Muscarinic acetylcholine receptor M1 (Homo sapiens) (UniProt P11229); test: Cholinergic receptor muscarinic 1 (CHRM1) small molecule agonists, cell-based qHTS assay (AID 1963589); note: nearly all actives have a fitted effect of over 35% in size
How it was run: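 Cells were plated and incubated 18 h at 37 C/5% CO2, loaded with calcium dye for 1 h at 37 C, then treated with compounds in DMSO. Fluorescence was recorded kinetically at 1 sec intervals.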

[11] = cAMP Responsive Elements (CRE) small molecule agonists, cell-based qHTS assay (AID 1963590)
How it was run: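 Cells carrying a CRE-driven beta-lactamase reporter (HEK 293T) are seeded, incubated overnight (18 h), and treated with test compounds for 3 h at 37 C; reporter activity is then detected with a FRET substrate after 2 h at room temperature.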

[12] = cAMP Responsive Elements (CRE) small molecule antagonists, cell-based qHTS assay (AID 1963591; active = well fitted inhibition curve with a large enough effect in the signal ratio in the repeat runs, not every such curve was filed as active; the % refers to the signal ratio)
How it was run: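 Cells (CRE-bla HEK 293T, DMEM with 10% dialyzed FBS and 25 mM HEPES) are seeded and incubated 18 h. Compounds are added with NKH477 agonist at 0.25 uM final for 3 h, then FRET substrate for 2 h.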

[13] = molecular target: Beta-2 adrenergic receptor (Homo sapiens) (UniProt P07550); test: Adrenergic beta2 receptor (ADRB2) small molecule antagonists, cell-based qHTS assay (AID 1963592); note: series mostly up to about 92 µM; nearly all actives have a fitted effect of over 50% in size
Beta-2 adrenergic receptor (Homo sapiens), sequence (P07550 whole entry, looked up): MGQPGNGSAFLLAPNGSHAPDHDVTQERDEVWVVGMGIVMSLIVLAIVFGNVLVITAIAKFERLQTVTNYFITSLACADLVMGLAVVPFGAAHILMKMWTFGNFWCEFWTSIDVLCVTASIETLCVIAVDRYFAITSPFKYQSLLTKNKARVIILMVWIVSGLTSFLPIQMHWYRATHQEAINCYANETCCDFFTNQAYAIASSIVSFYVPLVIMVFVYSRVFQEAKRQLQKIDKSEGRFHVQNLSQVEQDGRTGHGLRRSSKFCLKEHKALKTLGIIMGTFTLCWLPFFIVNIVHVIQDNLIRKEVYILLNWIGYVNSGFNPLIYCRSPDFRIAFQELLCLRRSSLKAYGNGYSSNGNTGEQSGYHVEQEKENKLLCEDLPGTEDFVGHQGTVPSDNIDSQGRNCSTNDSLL
How it was run: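 Assay format: CHO-ADRB2 cells, 18-20hr seeding at 37C/5% CO2, then compound plus 1nM isoproterenol agonist mix for 0.5hr RT. Homogeneous time-resolved fluorescence cAMP detection after 1hr, expressed as 665/615 nm ratio.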

[14] = molecular target: Beta-2 adrenergic receptor (Homo sapiens) (UniProt P07550); test: Adrenergic beta2 receptor (ADRB2) small molecule agonists, cell-based qHTS assay (AID 1963593);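 note: CHO cells stably overexpressing human ADRB2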
How it was run: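 CHO cells stably over-expressing ADRB2 were plated overnight at 37C, then dosed with compounds plus a stimulation mix containing 100uM IBMX and 25uM Ro-20-1724 for 0.5hr at room temperature. cAMP was measured by HTRF competition, 1hr.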

[15] = molecular target: D(2) dopamine receptor (Homo sapiens) (UniProt P14416); test: Dopamine D2 receptor (DRD2) small molecule agonists, cell-based qHTS assay (AID 1963594); note: nearly all actives have a fitted effect of over 35% in size
D(2) dopamine receptor (Homo sapiens), sequence (P14416 whole entry, looked up): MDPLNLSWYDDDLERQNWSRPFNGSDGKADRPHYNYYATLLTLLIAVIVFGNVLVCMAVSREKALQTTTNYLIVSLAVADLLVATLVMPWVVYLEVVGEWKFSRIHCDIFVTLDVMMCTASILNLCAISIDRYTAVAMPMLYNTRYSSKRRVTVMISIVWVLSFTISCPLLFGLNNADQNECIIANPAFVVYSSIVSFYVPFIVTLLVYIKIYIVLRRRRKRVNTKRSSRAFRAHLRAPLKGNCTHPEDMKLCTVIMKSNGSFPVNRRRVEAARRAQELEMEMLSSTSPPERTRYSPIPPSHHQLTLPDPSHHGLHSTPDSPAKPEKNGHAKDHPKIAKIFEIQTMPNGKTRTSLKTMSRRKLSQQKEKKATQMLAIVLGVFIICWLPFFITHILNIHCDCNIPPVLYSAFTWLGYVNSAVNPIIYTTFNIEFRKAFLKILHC
How it was run: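 HEK293 cells stably expressing human DRD2, pre-treated with PDE inhibitor Ro20-1724 (0.1 mM final) and compound 10 min at room temperature, then stimulated with NKH477 (200nM […]) for 30 min. cAMP read by HTRF (665/620 nm).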

[16] = molecular target: D(2) dopamine receptor (Homo sapiens) (UniProt P14416); test: Dopamine D2 receptor (DRD2) small molecule antagonists, cell-based qHTS assay (AID 1963595; active = well fitted inhibition curve with a large enough effect in the signal ratio in the repeat runs, with a control signal flat; the % refers to the signal ratio)
How it was run: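 Readout: HTRF cAMP, cAMP-d2 competing with cellular cAMP for anti-cAMP cryptate, read after 1 h. Cells: DRD2-HEK293. Conditions: 0.1 mM Ro20-1724, 12 nM quinpirole, 200 nM NKH477, 30 min RT.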

[17] = p53 small molecule agonists, cell-based qHTS assay with human liver microsomes (AID 1963577)
How it was run: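 Fluorescence of the beta-lactamase reporter in p53RE-bla cells, detected with LiveBLAzer substrate (2 h, room temperature, dark), served as the read-out after 16 h compound exposure at 37 C with human liver microsomes and NADPH, each 0.5 mg/mL final.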

[18] = p53 small molecule agonists, cell-based qHTS assay with rat liver microsomes (AID 1963578)
How it was run: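 Cells carrying a p53 response element–beta-lactamase reporter were plated and rested 5 h, then dosed with compound in DMSO plus rat liver microsomes and NADPH, each at 0.5 mg/mL final. After 16 h at 37 C, LiveBLAzer substrate was added for 2 h.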

[19] = p53 small molecule agonists, cell-based qHTS assay (AID 1963582; active = well fitted activation curve with a large enough effect in the signal ratio in the repeat runs, not every such curve was filed as active; the % refers to the signal ratio)
How it was run: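 Cells carrying a p53-responsive bla reporter are treated with test compounds for 16 h at 37 C; beta-lactamase activity is then detected with LiveBLAzer B/G FRET substrate after 2 h at room temperature.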

[20] = G protein-coupled receptor (GPCR) small molecule agonists, calcium flux assay: HEK293 wild type cell line counter screen (AID 1920065)
How it was run: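 Seed cells, incubate 18 h (37 C, 5% CO2); add calcium dye, 1 h at 37 C; pin-transfer compounds, ATP control or DMSO; read fluorescence 480/540 nm each second for 3 min.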

Measured: Potency

CCC/C=C/C=O
not listed: [17] | [18] | [19] | [20]
inactive: all other assays above

CCC(=O)Nc1cccc(N)c1
not listed: [5] | [6] | [13] | [14] | [20]
inactive: all other assays above

CC(C)CCCC(C)CCCC(C)CCCCC(C)CCCC(C)CCCC(C)C (centres undefined)
not listed: [4] | [6] | [14] | [15] | [20]
inactive: all other assays above

CC(O)CCCCn1c(=O)c2c(ncn2C)n(C)c1=O (centres undefined)
inactive: all assays above

COC(=O)c1cc(S(N)(=O)=O)ccc1OC
not listed: [4] | [7] | [10] | [14] | [16] | [18] | [20]
inactive: all other assays above

[Cl][Eu]([Cl])[Cl]
not listed: [13] | [14] | [15] | [16] | [17] | [20]
inactive: all other assays above

COC(=O)Cc1cccc2ccccc12
not listed: [13] | [18] | [20]
inactive: all other assays above

O=S(=O)(O)c1cccc(S(=O)(=O)O)c1
not listed: [4] | [8] | [14] | [18] | [20]
inactive: all other assays above

O=C(COc1ccc(Cl)cc1)N1CCN(Cc2ccc3c(c2)OCO3)CC1
29.8 µM (active) and inactive: [7]
37.5 µM (active) and inactive: [9]
not listed: [8] | [14] | [17] | [18] | [19] | [20]
inactive: all other assays above
